Screening results (PubChem)
Hits are enriched below; roughly 9.3% of the tested compounds scored in any of these assays.
HCV inh: HCV inhibition; Potency, µM (series often up to 41.8 µM), without a hit: at the top dose activity change, negative = inhibition, hits mostly inhibitors; 340,000 tested, 3.4% active; AID 651820; Huh7.5.1 HCVcc-Cre infection, luciferase reporter, 44 h; further: potency means the concentration at half of the fitted maximal effect
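Cells seeded at 1,000/well and cultured 4 h, then compounds added followed by HCVcc-Cre virus (~0.5 moi). After 44 h further culture, luciferase substrate was added, plates held 15 min at room temperature, and luminescence read for 15 sec.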
Vaccinia Venus: inhibitors of vaccinia virus (Venus reporter). Potency, µM (highest dose often 36.5 µM), for inactives: top-dose activity change, negative = inhibition, hits mostly inhibitors. 330,000 tested, 0.46% active. Vaccinia virus Venus reporter expression, fluorescence; calls by dose curve; tested in A549 cells; further: potency means the concentration at half of the fitted maximal effect; nearly all actives have a fitted effect of over 30% in size
HCMV inh: human cytomegalovirus inhibition; HFF cells, HCMV-luciferase reporter, 72 h; hits give low values; activity change, negative = inhibition, % at 57.5 µM; 410,000 tested, 4.5% active; AID 1259415; in the data active means activity change below about -60%; inconclusive means no clear call, values can overlap the other calls; inactive means above about -39%
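Luciferase read-out from HCMV-luciferase-infected HFFs (MOI 1 PFU/cell) 72 h post infection at 37C; compounds added after 16 h cell attachment; activity normalized between buffer-only basal and Salinomycin (10uM) inhibitor controls.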
Vaccinia mCherry: vaccinia inhibition (mCherry reporter) | Vaccinia virus mCherry reporter infection, fluorescence | Potency, µM (titrated, usually from 36.5 µM), without a hit: at the highest dose activity change, negative = inhibition, actives largely listed as inhibitors | 310,000 tested, 0.63% active | AID 720579; calls by dose curve; tested in A549 cells; further: potency means the concentration at half of the fitted maximal effect; nearly all actives have a fitted effect of over 35% in size
FMDV antiviral: foot and mouth disease virus antiviral activity | FMDV antiviral cell-based qHTS | Potency, µM (top dose mostly 57.9 µM), without a hit: top-dose activity change, negative = inhibition, most hits filed as inhibitors | 410,000 tested, 1.2% active | AID 1159524; calls by dose curve; tested in HEK293T cells; further: read-out not given here; potency means the concentration at half of the fitted maximal effect; nearly all actives have a fitted effect of over 45% in size
Sm TGR inh: inhibitors of Schistosoma mansoni thioredoxin glutathione reductase; 360,000 tested, 3% active; AID 485364; Potency, µM (doses to about 114 µM), for the others: top-dose activity change, negative = inhibition, most hits filed as inhibitors; Q962Y6; purified TGR, DTNB reduction, TNB absorbance 405 nm; further: potency means the concentration at half of the fitted maximal effect; nearly all actives have a fitted effect of over 60% in size
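Kinetic colorimetric format: TGR-catalysed, NADPH-driven DTNB reduction monitored via TNB absorbance. Enzyme dispensed at 20 nM; compound exposure 15 min at room temperature before reaction start.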
* hit, by the source's call; i = inactive; u = inconclusive; x = no result shown; [ ] = remark or other dose. Unless noted, the call rests on the fitted dose curve; in most records, active means well fitted curve in the direction sought with a large enough effect; inconclusive means small, poorly fitted or top-dose-only effect, or another doubt; inactive means no such curve, though single readings can be large; an effect the other way counts as inactive or inconclusive. On the % scale 0 is the no-effect control and ±100 the full control effect.

SMILES	HCV inh	Vaccinia Venus	HCMV inh	Vaccinia mCherry	FMDV antiviral	Sm TGR inh
O=C(Nc1ccc(Nc2ccccc2)cc1)c1c(Cl)cccc1Cl	10µM*	-10.1%	-74.5*	u	16.1%	x
COc1ccc2c(c1)OC1(O)COc3cc(OC)c(OC)cc3C1=C2 (stereo not given)	x	-15.0%	x	-2.5%	-13.1%	x
Cc1ccc2oc(Nc3nc(-c4ccccc4)cc(=O)[nH]3)nc2c1	0.0%	-14.6%	-101.1*	-0.3%	u	5.7%
CSc1ncnc2c1cnn2-c1ccc(C)cc1C	7.5%	3.2%	39.6	i	0.0%	12.0%
O=C(Nc1cccnc1Cl)c1ccc(S(=O)(=O)N2CCCCCC2)cc1	u	x	-81.6*	x	-28.1%	-6.5%
COc1cc2ncnc(NCCc3ccccc3)c2cc1OC	11.2µM*	x	u	x	20µM*	x
O=C(CCS(=O)(=O)c1ccc(Br)cc1)NCCc1ccccc1	-10.6%	x	15.0	x	-11.7%	50.1µM*
O=C(NCCN1CCN(Cc2ccccc2)CC1)C1c2ccccc2C(=O)N2CCc3ccccc3C12 (stereo not given)	-0.7%	-11.0%	12.7	-19.1%	-15.2%	-30.8%
c1ccc(-c2ccc(-c3nc(-c4cccnc4)no3)cc2)cc1	u	-14.7%	14.1	-11.9%	x	13.3%[11.4 µM]
O=C(COC(=O)c1cccc(S(=O)(=O)N2CCCCCC2)c1)NCc1ccc(Cl)cc1	34.5%	-7.6%	4.2	-6.6%	-13.5%	-4.9%
CCCCCCCCCCCCCCC[C@H](O)[C@@H](N)CO	x	-8.3%[3.33 µM]	x	-17.0%[3.33 µM]	-15.3%[6.7 µM]	x
C=CCc1cc(/C=C2/NC(=S)NC2=O)cc(OC)c1O	-18.7%	207.3%	101.7	i	-24.9%	5.3%
O=C(Cc1ccccn1)c1ccccc1	-15.6%	0.8%	-9.1	-3.5%	26.2%	u
Cc1onc(-c2ccccc2)c1C(=O)N=C(N)c1ccc(C(F)(F)F)cc1	9.3%	5.3%[7.34 µM]	-3.1	-4.0%[7.34 µM]	0.0%	8.7%
O=C(c1ccccc1)N(Cc1cccc(Br)c1)C1CCS(=O)(=O)C1 (stereo not given)	17.8%	x	u	x	-20.2%	6.2%
COc1ccc(-c2cn[nH]c2-c2ccc(O)cc2O)cc1	-10.4%	x	-88.3*	x	u	14.7%
COc1ccc(CC(=O)Nc2cccc(S(=O)(=O)N3CCCCCC3)c2)cc1OC	u	-28.3%	-83.1*	u	u	-2.7%
O=C(C1=C(O)C(=O)N(CCCN2CCOCC2)C1c1ccncc1)c1cc2ccccc2o1 (stereo not given)	6.3%	x	x	x	x	44.7µM*
COc1cc(/C=C/[N+](=O)[O-])ccc1OC(=O)c1cccnc1	17.9%	x	16.9	x	u	1.78µM*
Cc1ccc(N2C(=O)CC(Nc3ccc(Cl)c(S(=O)(=O)N(C)C)c3)C2=O)c(C)c1 (stereo not given)	-1.1%	x	-16.0	x	-14.2%	31.6µM*
COc1ccc(CCN2C(=O)CSC2c2ccc(F)cc2)cc1 (stereo not given)	-20.1%	x	-18.0	x	u	-12.6%
COc1ccccc1OCCCOc1cccc(/C=C2\SC(=O)NC2=O)c1	3.3%	-18.7%	-4.3	-7.3%	-22.3%	0.7%
CCCCn1c(N)c(N(CCOC)C(=O)c2cc(-c3ccco3)nc3ccccc23)c(=O)[nH]c1=O	-19.6%[8.37 µM]	-8.8%	x	-15.0%	-19.5%	25.1µM*
O=c1[nH][nH]c(C(F)(F)F)c1C=Nc1ccccc1	5.4%	x	-6.9	x	-0.2%	-19.5%
CCc1nc2ccc(C(=O)Nc3ccc(NC(C)=O)cc3)cn2c1N(C)C(=O)Cc1ccccc1	x	-29.2%	11.4	i	-7.1%	x
SMILES	HCV inh	Vaccinia Venus	HCMV inh	Vaccinia mCherry	FMDV antiviral	Sm TGR inh
COc1ccc(NC(=O)c2cccc(Oc3ccc([N+](=O)[O-])cc3Cl)c2)cc1	u	-20.8%	-87.0*	u	-6.0%	0.0%
Cn1c(=O)n(C)c2cc3[nH]cnc3cc21	17.5%	-1.2%	75.5	-12.7%	6.1%	5.4%
CCCCCCC[C@@H](C/C=C/CCC(=O)N(C)C/C(=C/Cl)C/C(=C\C(=O)N1CC(OC)=CC1=O)OC)OC	u	u	u	10µM*	u	x
CCN(CC)C(=O)[C@H]1CC(CC(=O)NCc2cccc(C(F)(F)F)c2)C(=O)N2CCc3c([nH]c4ccc(OC)cc34)[C@]12C (stereo not given in full)	u	u	-19.3	10µM*	u	x
CCOc1ccc(CC(=O)Nc2nnc3n2CCS3)cc1	x	2.8%	-60.7*	-3.3%	16.5%	8.9%
COc1ccc(-c2nc(CN(C)C(C)c3ccon3)c(C)o2)c(C)c1C (stereo not given)	10µM*	-2.7%	u	-4.9%	-29.3%	3.1%
Cc1ccc2c(c1)-c1c(c(C(=O)NCCc3ccccc3)nn1C)CS2	x	-8.5%	-34.8	-4.0%	-17.2%	2.3%
C(=N\n1cnnc1)/c1cccc(OCCOc2ccccc2)c1	6.9%	-5.5%	106.7	x	-20.2%	-2.1%
COc1ccc(-c2cc(C)no2)cc1S(=O)(=O)NCCCN1CCCCCC1	-27.1%	x	0.0	x	12.3%	-32.2%
O=C(O)C1C2C=CC(O2)C1C(=O)Nc1ccc2c(c1)OCCO2 (stereo not given)	x	x	x	x	x	35.5µM*
Cc1ccc(S(=O)(=O)N(C)c2ccc(OCC(=O)Nc3ccc(C(=O)N(C)C)cc3)cc2)cc1C	12.3%	-9.0%	0.0	-13.5%	7.4%	-3.6%
CCOC(=O)c1ccccc1NC(=O)N1CCCn2nc(C)cc21	x	-15.4%	-7.0	-16.2%	-28.4%	9.5%
Cc1nn(-c2ccccc2)c(N2CCCC2)c1/C=N/NC(=O)c1cc(-c2ccccn2)nc2ccccc12	3.98µM*	-27.5%	79.1	-3.8%	-7.4%	-1.6%
CCOC(=O)C1(C)CCN1C(=O)c1ccc(C(C)(C)C)cc1 (stereo not given)	x	-5.3%	42.7	-7.7%	15.7%	x
COc1ccc(-n2nc3c(c2NC(=O)c2c(-c4ccccc4Cl)noc2C)CS(=O)(=O)C3)cc1	20.8%	-6.2%	-23.8	2.0%	-13.8%	-1.1%
Cc1ccc2c(c1)c1ncnc(N3CCOCC3)c1n2C	u	-19.4%	47.0	u	-17.8%	6.5%
COc1cc(C(=O)OCCCN(C)C)cc(OC)c1OC	14.2%	-7.3%	-29.7	-3.3%	-2.4%	-2.9%
O=C1NCCN(Cc2ccc(F)cc2)C1CC(=O)N1CC=C(c2ccccc2)CC1 (stereo not given)	u	-18.1%	0.0	-17.4%	-1.0%	35.5µM*
